Compounds without any hit were thinned out: in the full panel of roughly 83,000, 20% have a hit.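 For each line, cells grew in 96-well plates with the test compound present at a single concentration for 48 hours.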 A number with no mark means an inactive call. The source made the active and inactive calls. How the source made its calls: active means growth percent below 10; inactive means the rest.

The subject of this test is MDA-MB-468 breast. Put plainly: NCI-60 one-dose screen, 48 h (100 = growth as untreated, 0 = no growth, -100 = all killed). Particulars: 10 µM unless noted.
Consider `CC(C)(C)CC(C)(C)Nc1c(-c2ccc(C(F)(F)F)cc2)nc2cnccn12`, for which the growth was 100%. On to `N/C(=N\c1nc2ccccc2s1)NC(=O)Nc1cccc2ccccc12`, for which the growth is 3.96% (active). On to `C=C1c2nc3ccccc3n2C=C(c2ccc(Cl)cc2)N1Cc1ccccc1`, for which the growth was 59.1%. Turning to `C#Cc1cccc(NC(=O)c2ccc(NC(=O)CCl)cc2)c1`, the growth is -34.6% [8.25 µM] (active). For `COc1ccc2c(c1)NC1=C(C(=O)OC1)C2c1cc(OC)c2c(c1)OCO2` (centres undefined), the growth was -5.15% (active). As to `COC(=O)[C@@]1(C)CC[C@]2(C)CC[C@]3(C)C4=CC=C5C(=CC(=O)C(O)=C5C)[C@]4(C)[C@@H](O)C[C@@]3(C)[C@@H]2C1`, the growth is 10.1%. `Cn1c2c(Cl)c(Cl)ccc2c2cc(N)[nH]c(=O)c21`: the growth is 88.9%. As for `CC(C)CSc1nc(N)nc2c1ncn2C1OC(CO)C(O)C1O` (centres undefined), the growth is 96.5%.

In the case of `O=C(Nc1ccccc1)Nc1ccc2cc3ccc(NC(=O)Nc4ccccc4)cc3nc2c1`, the growth is -57.8% (active). Turning to `COc1ccc(C(=O)/C(=N/Nc2ccccc2)c2ccc(OC)cc2)cc1`, the growth was 106%. Take `CSc1nc(N)n2nccc2n1`: the growth is 114%. In the case of `c1ccc([P+](CCCc2n(Cc3ccc4ccccc4c3)c3ccccc3[n+]2Cc2ccc3ccccc3c2)(c2ccccc2)c2ccccc2)cc1`, the growth is 34.5%.

As to `COc1ccc(C(=O)Nc2cccc(C3CC(=O)c4c(cc(OC)c(OC)c4OC)O3)c2)cc1` (centres undefined), the growth is -2.79% (active).

As for `Cc1nn(-c2ccccc2)c2ncc3c(c12)C(=O)N(Cc1ccccc1)C3=O`, the growth was 77.8%.

For the origin of these results see PubChem BioAssay (NCI).
